Source: PubChem BioAssay (NCATS)
Inconclusive results are not listed. The source made the active and inactive calls. Calls follow the shape of the dose curve; as a rule, active = well fitted curve in the direction sought with a large enough effect; inconclusive = small, poorly fitted or top-dose-only effect, or another doubt; inactive = no such curve, though single readings can be large; an effect the other way counts as inactive or inconclusive. Where a SMILES comes first, the peptide text is derived from it. The star is where a group is joined. Cbz = O=C(OCc1ccccc1)*; CH2Cl = ClC*

Assays:
[1] = target: Glutathione peroxidase 1 (Homo sapiens) (UniProt P07203); assay: Primary qHTS Assay for Inhibitors of Recombinant Selenoprotein Glutathione Peroxidase 1 (GPX1) (AID 1845191); also: nearly all actives have a fitted effect of over 65% in size
Chain of Glutathione peroxidase 1 (Homo sapiens) (P07203 whole entry, looked up): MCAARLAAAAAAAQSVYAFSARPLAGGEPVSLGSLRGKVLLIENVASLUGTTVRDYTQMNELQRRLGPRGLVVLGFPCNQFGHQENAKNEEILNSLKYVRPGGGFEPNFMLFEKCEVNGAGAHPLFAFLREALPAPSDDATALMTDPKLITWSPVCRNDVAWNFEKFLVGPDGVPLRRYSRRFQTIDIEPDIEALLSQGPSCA
Outline: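 GR-coupled readout: NADPH consumption tracked by fluorescence, ex 340/em 450 nm, at t=0 and after 15 min at RT. Final mix 10 nM GPX1, 1 mM GSH, 0.5 mM CHP, 0.5 mM NADPH, 100 nM GR, 0.01% BSA, following 30 min enzyme–compound preincubation.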

[2] = target: Phospholipid hydroperoxide glutathione peroxidase GPX4 (Homo sapiens) (UniProt P36969); assay: Primary qHTS Assay for Inhibitors of Recombinant Selenoprotein Glutathione Peroxidase 4 (GPX4) (AID 1845192); also: nearly all actives have a fitted effect of over 65% in size
Chain of Phospholipid hydroperoxide glutathione peroxidase GPX4 (Homo sapiens) (P36969 whole entry, looked up): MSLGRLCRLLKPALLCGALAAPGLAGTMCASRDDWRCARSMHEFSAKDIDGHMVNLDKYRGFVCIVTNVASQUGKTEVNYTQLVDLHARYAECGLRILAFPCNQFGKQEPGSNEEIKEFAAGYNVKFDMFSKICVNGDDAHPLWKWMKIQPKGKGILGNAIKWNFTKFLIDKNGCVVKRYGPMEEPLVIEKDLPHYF
Outline: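 Steps: GPX4 plus compound, 30 min RT; add GR/GSH/NADPH master mix; start with cumene hydroperoxide; read 340/450 nm fluorescence at 0 and 15 min. Finals were 200 nM GPX4, 1 mM GSH, 0.5 mM CHP, 0.5 mM NADPH, 100 nM GR.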

[3] = target: Luciferin 4-monooxygenase (Photinus pyralis) (UniProt P08659); assay: Primary firefly luciferase (FLuc) qHTS assay for identification of artifact compounds. (AID 1845220); also: nearly all actives have a fitted effect of over 60% in size
Outline: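 Enzymatic FLuc inhibition assay: compounds pre-exposed to luciferin/ATP (10 uM each) for 15 min, then purified P. pyralis enzyme at 10 nM added. Read-out: luminescence at 5 min.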

[4] = Primary fluorescence-based thiol-reactive (MSTI) qHTS assay for identification of artifact compounds. (AID 1845221); also: nearly all actives have a fitted effect of over 65% in size; also: potency is read from the fitted curve at half-maximal effect
Outline: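 Thiol-reactive compounds detected by quenching of 4 uM MSTI fluorescence (525/598 nm) after 1 h room-temperature dark incubation in PBS pH 7.4, 2% DMSO. qHTS titration; percent inhibition Hill-fitted against Acetyl-MSTI/MSTI controls.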

[5] = test system: Nanoluciferase (engineered Oplophorus gracilirostris luciferase); assay: Primary Nanoluciferase (NLuc) qHTS assay for identification of artifact compounds. (AID 1845222);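 also: NLuc secreted into diluted conditioned medium of S16 cells; series mostly up to about 54 µM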
Outline: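 S16 cell supernatant NLuc, 1:55; cpds qHTS; 15 min RT dark; Nano-Glo substrate 1:100, 5 min; luminescence; Hill fit of % inhibition.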

[6] = Primary redox qHTS assay for identification of artifact compounds. (AID 1845223)
Outline: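 Redox-cycling detection via DTT (250 uM final) oxidation coupled to Amplex Red (25 uM)/HRP (250 mU/mL) in HBSS. 15 min preincubation plus 30 min after DTT, room temperature. Ex/Em 525/598 nm; 4-parameter Hill fit against DMSO and 10 uM DA3003.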

Measured: Potency

CC12CCC(OC3OC(CO)C(O)C(O)C3OC3OC(CO)C(O)C(O)C3O)CC1CCC1C2CCC2(C)/C(=C3/COC(=O)C3)CCC12O (centres undefined)
inactive: all assays above

COc1cc(O)cc(OC2OC(CO)C(O)C(O)C2O)c1 (centres undefined)
active: [4] 9.47 µM
inactive: all other assays above

COc1ccc(S(=O)(=O)Nc2c(C)cc(C)cc2C)cc1
inactive: all assays above

O=C(Nc1ccccc1)c1ccc(Nc2nnc(-c3ccc(O)cc3)c3ccccc23)cc1
inactive: all assays above

CC(C)C[C@H](NC(=O)CNC(=O)OCc1ccccc1)C(=O)N[C@@H](Cc1ccccc1)C(=O)CCl (Cbz-Gly-Leu-Phe-CH2Cl)
inactive: all assays above

C=C[C@]1(C)C[C@H](O)[C@H]2C(=C)C(=O)O[C@@H]2[C@H]1C(=C)CO
inactive: all assays above

Cc1cccc(CC(=O)N2CCc3c2ccc(-c2cn(C)c4ncnc(N)c24)c3F)n1
inactive: all assays above

NS(=O)(=O)Nc1ncnc(OCCOc2ncc(Br)cn2)c1-c1ccc(Br)cc1
inactive: all assays above

Cn1cc(-c2cnn3c(N)c(Br)c([C@@H]4CCCNC4)nc23)cn1
inactive: all assays above

C[C@@H]1O[C@@H](O[C@H]2[C@@H]3C=CO[C@@H](O[C@@H]4O[C@H](CO)[C@@H](O)[C@H](O)[C@H]4O)[C@@H]3[C@@]3(CO)O[C@@H]23)[C@H](O)[C@H](OC(=O)/C=C/c2ccccc2)[C@H]1O
inactive: all assays above

CCC(C)C(=O)Oc1cc(C)ccc1C1(COC(=O)C(C)C)CO1 (centres undefined)
inactive: all assays above

CCN1C(C)(C)CC(Oc2ccc(C(=O)Nc3ccc(NC(=O)Nc4cc(C(C)(C)C)on4)cc3)nc2)CC1(C)C
inactive: all assays above

Cc1nc(Nc2ccc(F)cc2)nc(N2CCc3ccccc3C2C)c1C (centres undefined)
inactive: all assays above

CCOC(=O)CCNc1cc(N2CCc3ccccc3CC2)nc(-c2cccnc2)n1
inactive: all assays above

COC(=O)C1=CO[C@@H](O[C@@H]2O[C@H](CO)[C@@H](O)[C@H](O)[C@H]2O)[C@H]2[C@@H]1C=C[C@]21C=C([C@H](C)OC(=O)/C=C/c2ccc(O)cc2)C(=O)O1
inactive: all assays above

Nc1ncnc2c1c(-c1ccc(Cl)cc1)nn2-c1cccc(-c2cnnn2Cc2cccc(-c3ccccc3)c2)c1
inactive: all assays above

CC(=O)CC(=O)Nc1ccc(Cl)c(C(F)(F)F)c1
inactive: all assays above

CCC(C)/C=C(C)/C=C/C1=CC2=CC(=O)C3(C)OC(C)(O)C(C(=O)OC)C3C2=CO1 (centres undefined)
inactive: all assays above

CC1=CC2/C=C(\C)CCC(O)C/C=C/C(=O)OC23C(=O)NC(CC(C)C)C3C1C (centres undefined)
inactive: all assays above

COC1=CC(=O)O/C1=C(/OC)[C@@H]1O[C@H]1c1ccccc1
inactive: all assays above

CCc1cnc(N2CCC(c3nc(COc4ccc(-n5cnnn5)cc4)cs3)CC2)nc1
inactive: all assays above

CCN(CCNC(=O)Nc1ccccc1Br)c1cccc(C)c1
active: [4] 2.67 µM
inactive: all other assays above

C/C=C(\C)C(=O)O[C@H]1C[C@](C)(O)[C@H]2CC=C(C)[C@H]2[C@@H]2OC(=O)[C@H](C)[C@H]21
inactive: all assays above

COc1cccc(-c2cc(F)ccc2C2Cc3nc(N)nc(C)c3C(=O)N2)n1 (centres undefined)
inactive: all assays above
